This is part of a sample that, as a whole, favours compounds with a hit. Of some 79,000 tested, about 15% had one in any assay. Unmarked numbers belong to inactive results. The source made the active and inactive calls. Cut-off read from the data, not from the text of the source: active = growth inhibition above about 70%; inactive = the rest.
How the values were obtained:
[1] = NCI Yeast Anticancer Drug Screen. Data for the rad50 strain (AID 155);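 note: 0% = growth of vehicle-only cultures of the same strain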; details: S. cerevisiae rad50 strain growth inhibition; at 50.0 µM; stronger effect = higher value
How it was run: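 Inhibition values express reduced yeast growth in compound-treated cultures relative to vehicle-treated controls.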

[2] = NCI Yeast Anticancer Drug Screen. Data for the mec2-1 strain (AID 157); details: S. cerevisiae mec2-1 strain, at 50.0 µM, stronger effect = higher value
How it was run: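 Test agents were screened against the mec2-1 yeast strain, with defined DNA repair or cell cycle alteration. Growth was scored as inhibition against vehicle-only controls.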

[3] = NCI Yeast Anticancer Drug Screen. Data for the sgs1 mgt1 strain (AID 161);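 note: 0% = growth of cultures given vehicle only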; details: S. cerevisiae sgs1 mgt1 strain, at 50.0 µM, stronger effect = higher value
How it was run: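 Test agents were incubated with a DNA-repair-mutant yeast strain. Growth was then read and compared against vehicle-treated controls.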

[4] = NCI Yeast Anticancer Drug Screen. Data for the cln2 rad14 strain (AID 165);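 note: 0% = growth equal to vehicle treated cultures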; details: S. cerevisiae cln2 rad14 strain, at 50.0 µM, stronger effect = higher value
How it was run: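 Growth of compound-exposed yeast (cln2 rad14 genotype) measured and expressed as inhibition relative to vehicle.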

[5] = NCI Yeast Anticancer Drug Screen. Data for the bub3 strain (AID 167); details: S. cerevisiae bub3 mutant strain, at 50.0 µM, stronger effect = higher value
How it was run: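 Steps: expose the mutant yeast strain to compound; grow alongside vehicle-treated cultures; measure growth; express inhibition against the vehicle cultures.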

[6] = NCI Yeast Anticancer Drug Screen. Data for the mlh1 rad18 strain (AID 175); details: S. cerevisiae mlh1 rad18 strain growth inhibition; at 50.0 µM; stronger effect = higher value
How it was run: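 In this whole-cell yeast screen, a strain with altered DNA damage repair is challenged with compound, and its growth is measured against matched vehicle-treated controls.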

SMILES | growth inhibition [1] | growth inhibition [2] | growth inhibition [3] | growth inhibition [4] | growth inhibition [5] | growth inhibition [6]
C=C(Br)C[N+]12CN3CN(CN(C3)C1)C2 | -2% | -6.55% | 2.15% | -6.95% | 2.7% | -17.2%
O=c1ccc2c(O)c3ccoc3cc2o1 | -14.7% | -10% | 5.7% | -5.05% | 3.45% | -22.9%
[I][Ni][I].c1ccc([PH+](c2ccccc2)c2ccccc2)cc1.c1ccc([PH+](c2ccccc2)c2ccccc2)cc1 | 21% | 38.4% | 64% | 17.6% | 5.7% | 48.7%
CNC(=O)O/N=C(\CN=[N+]=[N-])C(C)(C)C | 4.6% | 3.55% | -1.4% | 0% | -19.6% | -20.5%
O=C(CCl)Oc1ccccc1 | -47.1% | -33.5% | -27.1% | -10.8% | -59.5% | -28.1%
CC[N+](CC)(CC)CC.N#CC(C#N)=C([SH2+])[SH2+].N#CC(C#N)=C([SH2+])[SH2+].[Co+2] | 95.3% (active) | 95.8% (active) | 56% | 94.5% (active) | 98.9% (active) | 98.7% (active)
CCC[CH2][Sn]([CH2]CCC)([n]1cncn1)[n]1cncn1 | 92.2% (active) | 96.1% (active) | 93.7% (active) | 78.2% (active) | 88.5% (active) | 93.8% (active)
Cn1cc(C(=O)C[n+]2ccccc2)c2ccccc21 | -20.4% | -0.45% | -18.3% | 3.7% | -30.1% | -5.45%
Oc1ccc(Cl)c(Cl)c1 | -3.45% | -32.5% | -72.8% | -3.1% | -51.5% | -13.8%
COCCOC(=O)NCP(Cl)(CNC(=O)OCCOC)(CNC(=O)OCCOC)CNC(=O)OCCOC | -11.6% | -4.85% | -29.8% | -19.7% | -1.75% | -5.75%
O=C(CCSCCC(=O)N/N=C/c1ccc(N(CCCl)CCCl)cc1)N/N=C\c1ccc(N(CCCl)CCCl)cc1 | 7% | 3.85% | 9.35% | -6.4% | -9.45% | 16.6%
CC(Br)C(=O)C(CCN(C)C)(c1ccccc1)c1ccccc1 (centres undefined) | 17.6% | -0.05% | 7.95% | -6.4% | 21.8% | 17.1%
Cc1c[nH]c2c1C13CC1CN(C(=O)c1cc4cc(NC(=O)c5cc6ccccc6o5)ccc4[nH]1)C3=CC2=O (centres undefined) | 84.9% (active) | 91.4% (active) | 90.3% (active) | 88.2% (active) | 90.2% (active) | 89% (active)
CCN1CCc2cc(OC)c(OC)cc2C1 | 0.15% | 4.7% | 6.45% | -25.9% | -0.6% | 3.5%
[C-]#[O+].[C-]#[O+].[C-]#[O+].[C-]#[O+].[C-]#[O+].[CH3][Sn]([Cl])[c]1ccccc1.[Mn] | 91.5% (active) | 96.5% (active) | 89.7% (active) | 88.6% (active) | 96% (active) | 92.5% (active)
CC1(C)CN=C(Nc2ccc(F)c(Cl)c2)S1 | 12.9% | 1.15% | -17.9% | 9.8% | -24.7% | -35.4%
CC(=O)Nc1ccc(-c2ccccc2)cc1 | 39.7% | 24.8% | 46.6% | 17.9% | -0.5% | 32.9%
NC(Cc1ccc(Cl)cc1)c1nn[nH]n1 (centres undefined) | -5.5% | 1.25% | -4.1% | -22.4% | 1.2% | -7.7%
CCOP(=O)(Cc1ccc(Cl)cc1)OCC | 33.8% | 7.9% | 17.6% | 21.4% | 15.2% | 8.05%
O=[As](c1ccccc1)(c1ccccc1)c1ccc(Br)cc1 | 31.1% | 1.25% | 12.2% | 5.1% | 6.2% | 4.7%

SMILES | growth inhibition [1] | growth inhibition [2] | growth inhibition [3] | growth inhibition [4] | growth inhibition [5] | growth inhibition [6]
Cc1cc(C)n(/C(N)=N/[N+](=O)[O-])n1 | -15.3% | -18.9% | 3.6% | 12.6% | 21.6% | 15.2%
CC1(C)CCC[N+]1(C)CCC(C(N)=O)(c1ccccc1)c1ccccc1 (centres undefined) | 12.7% | 5.3% | 6.6% | 4.45% | 8.8% | 3.35%
CC(Cc1ccc(Cl)cc1Cl)NO (centres undefined) | 15.7% | -12.2% | -15.9% | -25.6% | -43.2% | -2.15%
C1=C[N-]c2c3c(ccc2=C1)=CC=C[N-]3.C1=C[N-]c2c3c(ccc2=C1)=CC=C[N-]3.C1=C[N-]c2c3c(ccc2=C1)=CC=C[N-]3.[Co+3].[O-][Cl+3]([O-])([O-])O | -8.95% | -16.4% | -22.8% | -26.1% | -1.15% | 8.2%
CN(C)C(=O)NC(O)C(Cl)(Cl)Cl (centres undefined) | -20.4% | -8.35% | -5.45% | -21.1% | -4.25% | 19.1%
c1ccc2nc(-c3ccc4ccccc4n3)ccc2c1 | -5.95% | -7.45% | -3.4% | -49.4% | -13.7% | -12.2%
CC1CC(C)OP(Oc2ccccc2)O1 (centres undefined) | -24.6% | 4.05% | -21.8% | -15.7% | -7.15% | -10.5%
COc1cc(C=C2C(=O)NC(=S)NC2=O)cc(OC)c1OC | 5.05% | -15.9% | 3.35% | 18.6% | -1.35% | -0.95%
CCCCS(=O)CCC(N)P(=O)(O)O (centres undefined) | -50.6% | -54% | -52.8% | -9.9% | 1% | -38.2%
N#Cc1ccc(Cc2ccccn2)cc1Cl | -1.55% | -1.55% | -8.9% | 2.1% | -18.9% | 4.25%
Clc1cccc2ccccc12 | 7.8% | -12.2% | 0.1% | 14.1% | 3.4% | 16.1%
C=CCNC(=S)/N=C/c1c(O)[nH]c(=O)[nH]c1=O | -64.8% | -50.4% | -44.9% | -47% | -15.8% | -44.1%
CC1(C)CN1C1=C(F)C(=O)C(N2CC2(C)C)=C(F)C1=O | 36.5% | 68.2% | 50.5% | 8.45% | 47.3% | 74.3% (active)
c1ccc(N=PNc2ccccc2)cc1 (centres undefined) | -4.7% | -6.25% | -9.5% | -51.6% | 23% | -13.3%
CC1=C[C@H]2O[C@@H]3[C@H](OC(=O)CCl)[C@@H](O)[C@](C)(C2(COC(=O)CCl)CC1)[C@@]31CO1 (some centres undefined) | 91.8% (active) | 92.8% (active) | 92.7% (active) | 91.6% (active) | 92.2% (active) | 91.2% (active)
O=[As](O)(O)c1ccc(N=Nc2ccccc2)cc1 | -4.25% | -14.2% | -6.05% | -19.9% | 5.75% | -17.2%
CCCCOP(=O)(Nc1ccc(Cl)cc1)OCCCC | 99.3% (active) | 99.7% (active) | 99.5% (active) | 99.2% (active) | 99.4% (active) | 99.5% (active)
Oc1cc(N2CC2)c(O)cc1N1CC1 | 12.8% | 13.9% | 11.2% | -42.6% | -1.75% | 11.4%
S=[As](c1ccc(-c2ccccc2)cc1)(c1ccc(-c2ccccc2)cc1)c1ccc(-c2ccccc2)cc1 | -10.7% | -5.55% | -39.5% | -19.6% | -13.6% | -18.2%

Source: PubChem BioAssay (NCI)
